# According to paper PMC11062922 (Nature Chemical Biology, 2023):
# Like-named read-outs stand apart in the source and are kept apart here.
# Assays:
# MARK4 = settings: read-out: apparent Kd, n = 1
# NTRK1 = settings: read-out: apparent Kd, n = 1
# [1] = compound concentrations:100 nM and 1000 nM (sheet 'Lestaurtinib' of Supplementary Table 1),run:Lestaurtinib_02795_R2,Plate:MR022
# [2] = compound concentrations:100 nM and 1000 nM (sheet 'Lestaurtinib' of Supplementary Table 1),run:Lestaurtinib_02802_R3,Plate:MR029
# [3] = compound concentrations:100 nM and 1000 nM (sheet 'Lestaurtinib' of Supplementary Table 1),run:Lestaurtinib_02896_R2,Plate:MR030
# [4] = compound concentrations:100 nM and 1000 nM (sheet 'Lestaurtinib' of Supplementary Table 1),run:Lestaurtinib_03172_R1,Plate:MR031
# [5] = compound concentrations:100 nM and 1000 nM (sheet 'Lestaurtinib' of Supplementary Table 1),run:Lestaurtinib_03172_R2,Plate:MR031
substance,measurement,setting,value
Lestaurtinib,potency estimated from few doses,MARK4; [1],157 nM
same,potency estimated from few doses,"MARK4; compound concentrations:100 nM and 1000 nM (sheet 'Lestaurtinib' of Supplementary Table 1),run:Lestaurtinib_02802_R2,Plate:MR029",86 nM
same,potency estimated from few doses,MARK4; [2],77.8 nM
same,potency estimated from few doses,MARK4; [3],141 nM
same,potency estimated from few doses,"MARK4; compound concentrations:100 nM and 1000 nM (sheet 'Lestaurtinib' of Supplementary Table 1),run:Lestaurtinib_02896_R3,Plate:MR030",87.4 nM
same,potency estimated from few doses,MARK4; [4],86.8 nM
same,potency estimated from few doses,MARK4; [5],297 nM
same,potency estimated from few doses,"MARK4; compound concentrations:100 nM and 1000 nM (sheet 'Lestaurtinib' of Supplementary Table 1),run:Lestaurtinib_03252_R1,Plate:MR032",41.6 nM
same,potency estimated from few doses,"MARK4; compound concentrations:100 nM and 1000 nM (sheet 'Lestaurtinib' of Supplementary Table 1),run:Lestaurtinib_03252_R2,Plate:MR032",59.5 nM
same,potency estimated from few doses,"MARK4; compound concentrations:100 nM and 1000 nM (sheet 'Lestaurtinib' of Supplementary Table 1),run:Lestaurtinib_03260_R1,Plate:MR033",469 nM
same,potency estimated from few doses,"MARK4; compound concentrations:100 nM and 1000 nM (sheet 'Lestaurtinib' of Supplementary Table 1),run:Lestaurtinib_03260_R2,Plate:MR033",609 nM
same,potency estimated from few doses,"MARK4; compound concentrations:100 nM and 1000 nM (sheet 'Lestaurtinib' of Supplementary Table 1),run:Lestaurtinib_03260_R3,Plate:MR033",165 nM
same,potency estimated from few doses,"NTRK1; compound concentrations:100 nM and 1000 nM (sheet 'Lestaurtinib' of Supplementary Table 1),run:Lestaurtinib_02339_R2,Plate:MR001",1580 nM
same,potency estimated from few doses,"NTRK1; compound concentrations:100 nM and 1000 nM (sheet 'Lestaurtinib' of Supplementary Table 1),run:Lestaurtinib_02339_R3,Plate:MR001",1910 nM
same,potency estimated from few doses,"NTRK1; compound concentrations:100 nM and 1000 nM (sheet 'Lestaurtinib' of Supplementary Table 1),run:Lestaurtinib_02364_R1,Plate:MR002",893 nM
same,potency estimated from few doses,"NTRK1; compound concentrations:100 nM and 1000 nM (sheet 'Lestaurtinib' of Supplementary Table 1),run:Lestaurtinib_02364_R2,Plate:MR002",971 nM
same,potency estimated from few doses,"NTRK1; compound concentrations:100 nM and 1000 nM (sheet 'Lestaurtinib' of Supplementary Table 1),run:Lestaurtinib_02364_R3,Plate:MR002",789 nM
same,potency estimated from few doses,"NTRK1; compound concentrations:100 nM and 1000 nM (sheet 'Lestaurtinib' of Supplementary Table 1),run:Lestaurtinib_02381_R1,Plate:MR004",763 nM
same,potency estimated from few doses,"NTRK1; compound concentrations:100 nM and 1000 nM (sheet 'Lestaurtinib' of Supplementary Table 1),run:Lestaurtinib_02381_R2,Plate:MR004",626 nM
same,potency estimated from few doses,"NTRK1; compound concentrations:100 nM and 1000 nM (sheet 'Lestaurtinib' of Supplementary Table 1),run:Lestaurtinib_02381_R3,Plate:MR004",1330 nM
same,potency estimated from few doses,"NTRK1; compound concentrations:100 nM and 1000 nM (sheet 'Lestaurtinib' of Supplementary Table 1),run:Lestaurtinib_02407_R1,Plate:MR005",1580 nM
same,potency estimated from few doses,"NTRK1; compound concentrations:100 nM and 1000 nM (sheet 'Lestaurtinib' of Supplementary Table 1),run:Lestaurtinib_02422_R1,Plate:MR006",1590 nM
same,potency estimated from few doses,"NTRK1; compound concentrations:100 nM and 1000 nM (sheet 'Lestaurtinib' of Supplementary Table 1),run:Lestaurtinib_02422_R2,Plate:MR006",1420 nM
same,potency estimated from few doses,"NTRK1; compound concentrations:100 nM and 1000 nM (sheet 'Lestaurtinib' of Supplementary Table 1),run:Lestaurtinib_02437_R2,Plate:MR007",1490 nM
same,potency estimated from few doses,"NTRK1; compound concentrations:100 nM and 1000 nM (sheet 'Lestaurtinib' of Supplementary Table 1),run:Lestaurtinib_02437_R3,Plate:MR007",113 nM
same,potency estimated from few doses,"NTRK1; compound concentrations:100 nM and 1000 nM (sheet 'Lestaurtinib' of Supplementary Table 1),run:Lestaurtinib_02438_R1,Plate:MR008",1000 nM
same,potency estimated from few doses,"NTRK1; compound concentrations:100 nM and 1000 nM (sheet 'Lestaurtinib' of Supplementary Table 1),run:Lestaurtinib_02438_R2,Plate:MR008",1530 nM
same,potency estimated from few doses,"NTRK1; compound concentrations:100 nM and 1000 nM (sheet 'Lestaurtinib' of Supplementary Table 1),run:Lestaurtinib_02443_R1,Plate:MR009",796 nM
same,potency estimated from few doses,"NTRK1; compound concentrations:100 nM and 1000 nM (sheet 'Lestaurtinib' of Supplementary Table 1),run:Lestaurtinib_02473_R1,Plate:MR010",695 nM
same,potency estimated from few doses,"NTRK1; compound concentrations:100 nM and 1000 nM (sheet 'Lestaurtinib' of Supplementary Table 1),run:Lestaurtinib_02473_R2,Plate:MR010",826 nM
same,potency estimated from few doses,"NTRK1; compound concentrations:100 nM and 1000 nM (sheet 'Lestaurtinib' of Supplementary Table 1),run:Lestaurtinib_02482_R2,Plate:MR011",894 nM
same,potency estimated from few doses,"NTRK1; compound concentrations:100 nM and 1000 nM (sheet 'Lestaurtinib' of Supplementary Table 1),run:Lestaurtinib_02482_R3,Plate:MR011",649 nM
same,potency estimated from few doses,"NTRK1; compound concentrations:100 nM and 1000 nM (sheet 'Lestaurtinib' of Supplementary Table 1),run:Lestaurtinib_02487_R2,Plate:MR012",1150 nM
same,potency estimated from few doses,"NTRK1; compound concentrations:100 nM and 1000 nM (sheet 'Lestaurtinib' of Supplementary Table 1),run:Lestaurtinib_02487_R3,Plate:MR012",921 nM
same,potency estimated from few doses,"NTRK1; compound concentrations:100 nM and 1000 nM (sheet 'Lestaurtinib' of Supplementary Table 1),run:Lestaurtinib_02496_R1,Plate:MR013",946 nM
same,potency estimated from few doses,"NTRK1; compound concentrations:100 nM and 1000 nM (sheet 'Lestaurtinib' of Supplementary Table 1),run:Lestaurtinib_02496_R2,Plate:MR013",1400 nM
same,potency estimated from few doses,"NTRK1; compound concentrations:100 nM and 1000 nM (sheet 'Lestaurtinib' of Supplementary Table 1),run:Lestaurtinib_02496_R3,Plate:MR013",828 nM
same,potency estimated from few doses,"NTRK1; compound concentrations:100 nM and 1000 nM (sheet 'Lestaurtinib' of Supplementary Table 1),run:Lestaurtinib_02566_R2,Plate:MR014",898 nM
same,potency estimated from few doses,"NTRK1; compound concentrations:100 nM and 1000 nM (sheet 'Lestaurtinib' of Supplementary Table 1),run:Lestaurtinib_02572_R1,Plate:MR015",810 nM
same,potency estimated from few doses,"NTRK1; compound concentrations:100 nM and 1000 nM (sheet 'Lestaurtinib' of Supplementary Table 1),run:Lestaurtinib_02572_R3,Plate:MR015",974 nM
same,potency estimated from few doses,"NTRK1; compound concentrations:100 nM and 1000 nM (sheet 'Lestaurtinib' of Supplementary Table 1),run:Lestaurtinib_02577_R2,Plate:MR016",1300 nM
same,potency estimated from few doses,"NTRK1; compound concentrations:100 nM and 1000 nM (sheet 'Lestaurtinib' of Supplementary Table 1),run:Lestaurtinib_02584_R2,Plate:MR017",1000 nM
same,potency estimated from few doses,"NTRK1; compound concentrations:100 nM and 1000 nM (sheet 'Lestaurtinib' of Supplementary Table 1),run:Lestaurtinib_02601_R1,Plate:MR018",1580 nM
same,potency estimated from few doses,"NTRK1; compound concentrations:100 nM and 1000 nM (sheet 'Lestaurtinib' of Supplementary Table 1),run:Lestaurtinib_02601_R2,Plate:MR018",673 nM
same,potency estimated from few doses,"NTRK1; compound concentrations:100 nM and 1000 nM (sheet 'Lestaurtinib' of Supplementary Table 1),run:Lestaurtinib_02601_R3,Plate:MR018",924 nM
same,potency estimated from few doses,"NTRK1; compound concentrations:100 nM and 1000 nM (sheet 'Lestaurtinib' of Supplementary Table 1),run:Lestaurtinib_02606_R2,Plate:MR019",1210 nM
same,potency estimated from few doses,"NTRK1; compound concentrations:100 nM and 1000 nM (sheet 'Lestaurtinib' of Supplementary Table 1),run:Lestaurtinib_02606_R3,Plate:MR019",1600 nM
same,potency estimated from few doses,"NTRK1; compound concentrations:100 nM and 1000 nM (sheet 'Lestaurtinib' of Supplementary Table 1),run:Lestaurtinib_02624_R1,Plate:MR020",1300 nM
same,potency estimated from few doses,"NTRK1; compound concentrations:100 nM and 1000 nM (sheet 'Lestaurtinib' of Supplementary Table 1),run:Lestaurtinib_02624_R2,Plate:MR020",614 nM
same,potency estimated from few doses,"NTRK1; compound concentrations:100 nM and 1000 nM (sheet 'Lestaurtinib' of Supplementary Table 1),run:Lestaurtinib_02624_R3,Plate:MR020",873 nM
same,potency estimated from few doses,"NTRK1; compound concentrations:100 nM and 1000 nM (sheet 'Lestaurtinib' of Supplementary Table 1),run:Lestaurtinib_02724_R2,Plate:MR021",691 nM
same,potency estimated from few doses,"NTRK1; compound concentrations:100 nM and 1000 nM (sheet 'Lestaurtinib' of Supplementary Table 1),run:Lestaurtinib_02724_R3,Plate:MR021",628 nM
same,potency estimated from few doses,"NTRK1; compound concentrations:100 nM and 1000 nM (sheet 'Lestaurtinib' of Supplementary Table 1),run:Lestaurtinib_02741_R1,Plate:MR023",772 nM
same,potency estimated from few doses,"NTRK1; compound concentrations:100 nM and 1000 nM (sheet 'Lestaurtinib' of Supplementary Table 1),run:Lestaurtinib_02741_R2,Plate:MR023",783 nM
same,potency estimated from few doses,"NTRK1; compound concentrations:100 nM and 1000 nM (sheet 'Lestaurtinib' of Supplementary Table 1),run:Lestaurtinib_02741_R3,Plate:MR023",1330 nM
same,potency estimated from few doses,"NTRK1; compound concentrations:100 nM and 1000 nM (sheet 'Lestaurtinib' of Supplementary Table 1),run:Lestaurtinib_02748_R1,Plate:MR024",922 nM
same,potency estimated from few doses,"NTRK1; compound concentrations:100 nM and 1000 nM (sheet 'Lestaurtinib' of Supplementary Table 1),run:Lestaurtinib_02748_R2,Plate:MR024",951 nM
same,potency estimated from few doses,"NTRK1; compound concentrations:100 nM and 1000 nM (sheet 'Lestaurtinib' of Supplementary Table 1),run:Lestaurtinib_02752_R1,Plate:MR025",2130 nM
same,potency estimated from few doses,"NTRK1; compound concentrations:100 nM and 1000 nM (sheet 'Lestaurtinib' of Supplementary Table 1),run:Lestaurtinib_02765_R2,Plate:MR026",528 nM
same,potency estimated from few doses,"NTRK1; compound concentrations:100 nM and 1000 nM (sheet 'Lestaurtinib' of Supplementary Table 1),run:Lestaurtinib_02766_R2,Plate:MR027",1650 nM
same,potency estimated from few doses,"NTRK1; compound concentrations:100 nM and 1000 nM (sheet 'Lestaurtinib' of Supplementary Table 1),run:Lestaurtinib_02766_R3,Plate:MR027",1440 nM
same,potency estimated from few doses,"NTRK1; compound concentrations:100 nM and 1000 nM (sheet 'Lestaurtinib' of Supplementary Table 1),run:Lestaurtinib_02768_R1,Plate:MR028",628 nM
same,potency estimated from few doses,"NTRK1; compound concentrations:100 nM and 1000 nM (sheet 'Lestaurtinib' of Supplementary Table 1),run:Lestaurtinib_02768_R2,Plate:MR028",897 nM
same,potency estimated from few doses,"NTRK1; compound concentrations:100 nM and 1000 nM (sheet 'Lestaurtinib' of Supplementary Table 1),run:Lestaurtinib_02795_R1,Plate:MR022",852 nM
same,potency estimated from few doses,NTRK1; [1],1240 nM
same,potency estimated from few doses,"NTRK1; compound concentrations:100 nM and 1000 nM (sheet 'Lestaurtinib' of Supplementary Table 1),run:Lestaurtinib_02802_R1,Plate:MR029",896 nM
same,potency estimated from few doses,NTRK1; [2],943 nM
same,potency estimated from few doses,NTRK1; [3],935 nM
same,potency estimated from few doses,NTRK1; [4],1440 nM
same,potency estimated from few doses,NTRK1; [5],662 nM
